FAS TE block = FAS thioesterase domain inhibitors, primary screen, biochemical, fluorescence intensity, uHTS. Fatty acid synthase (Homo sapiens), P49327. recombinant FAS-TE, OMFH fluorogenic substrate, fluorescence endpoint. inhibition, % at 15 µM. 360,000 compounds, 0.67% hits. AID 602261, 2012;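 active = compounds whose normalised, plate-corrected inhibition of enzyme fluorescence in the single-dose primary screen is 50% or more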
SMARCA2 act = SMARCA2 (BRM) function activators, primary screen, cell-based, luminescence, high throughput; MG213 cells, MMTV-luciferase reporter, dexamethasone, overnight; activation, % at 9.1 µM; 370,000 compounds, 1% hits; AID 652017, 2013; in the data active = activation above about 7.8%
FXN GAA850 act = FXN promoter activators, primary screen, cell-based, luciferase luminescence, HEK293 lucGAA850. HEK293 lucGAA850 FXN promoter luciferase reporter, 24 h; percent of 10 µM SAHA response. 360,000 compounds, 0.56% hits. activation, % at 6 µM. AID 540364, 2011;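 active = activation above the average of all compounds screened plus 3 SD, cutoff fixed separately per campaign, cut at about 7.5% in these data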
proKLK7 act = proKLK7 zymogen activators, primary screen, biochemical, fluorescence intensity | 370,000 compounds, 0.9% hits | activation, % at 7 µM | purified proKLK7, EDANS-DABCYL substrate fluorescence; 100% is mature enzyme control, 0% vehicle | AID 652039, 2013 | Kallikrein-7 (Homo sapiens), P49862;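 active = activation above the mean of all tested compounds plus 3 SD, computed per campaign excluding outliers beyond control limits, cut at about 13% in these data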
Target sequence (P49862 whole entry, looked up): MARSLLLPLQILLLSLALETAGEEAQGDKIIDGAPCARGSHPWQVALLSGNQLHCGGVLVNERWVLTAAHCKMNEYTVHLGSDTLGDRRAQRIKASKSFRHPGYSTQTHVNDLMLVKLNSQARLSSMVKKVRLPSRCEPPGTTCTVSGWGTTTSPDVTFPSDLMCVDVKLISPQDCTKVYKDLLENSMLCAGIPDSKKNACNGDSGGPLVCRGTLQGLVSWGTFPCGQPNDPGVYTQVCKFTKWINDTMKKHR
proKLK7 act conf = proKLK7 zymogen activators, confirmation, biochemical, fluorescence intensity, triplicate; shares compounds with proKLK7 act; purified proKLK7, EDANS-DABCYL substrate fluorescence; scaled: vehicle 0, mature enzyme 100; activation, % at 7 µM; 3,200 compounds, 68% hits;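 active = activation, as change over the incubation, above the mean of all tested compounds plus 3 SD, cut at about 13% in these data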
EDANS interfere = EDANS-DABCYL substrate optical interference, artefact control for kallikrein-7 zymogen activator project, biochemical, fluorescence intensity, high throughput | shares compounds with proKLK7 act | no enzyme, 4 h; solvent 0%, active enzyme control 100% | activation, % at 7 µM | 3,200 compounds, 80% hits | AID 686952, 2013;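 active = activation above the all-compound mean plus 3 SD, ignoring values outside control-based bounds, cut at about 4.8% in these data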;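 note: value is the 4 h activation minus the activation read at time zero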
Of the large screens only hits and unclear results are named; the others gave an inactive call (follow-up assays come after a bar, where shown). Only some compounds are listed: those with a hit (about 2.9% of all), similar ones and a draw of the others.

CCOC(=O)C(NC(=O)C1CCCN1C(=O)OCc1ccccc1)C(=O)OCC (centres undefined)	none
O=C(CN1CCN(C2CCCCC2)CC1)c1c[nH]c2ccccc12	none
COc1cc2c(cc1OCc1ccccc1)/C(=C/C(=O)OCc1ccccc1)OC2	none (no result: FAS TE block, FXN GAA850 act)
CCOC(=O)N1CCN(S(=O)(=O)c2cn(C)c(=O)n(C)c2=O)CC1	none
Cc1cc(OCCCn2ccnc2)cc(C)c1Cl	none
COc1ccc(C)cc1N(CC(=O)Nc1ccc(S(=O)(=O)N2CCOCC2)cc1)S(C)(=O)=O	none
CCCNC(=O)OC1CC2CC1[C@H]1CCCCN1C2=O (some centres undefined)	proKLK7 act 45 (no result: FXN GAA850 act) | proKLK7 act conf inactive | EDANS interfere inactive
CC1(C)CC(=O)c2cc(OCC(=O)NCc3cccnc3)ccc2O1	proKLK7 act 48.5 | proKLK7 act conf 61.8 | EDANS interfere 65.6
CCn1c(SCC(=O)NCCc2ccccc2)nc2c([nH]c3ccccc32)c1=O	none
CCOCCn1c(CN2CCCCC2C)nc2c1c(=O)n(C)c(=O)n2C (centres undefined)	none
Cc1cc2c(C)cc(=O)oc2c2c1NCCC2	proKLK7 act 68 | proKLK7 act conf 62 | EDANS interfere 63
NC(=O)C1CCN(C(=O)c2ccc(Cl)c(S(=O)(=O)N3CCCCCC3)c2)CC1	none
O=C(/C=C/c1ccc2c(c1)OCO2)Nc1nncs1	proKLK7 act 13 | proKLK7 act conf inactive | EDANS interfere inactive
CC(=Nc1ccc(C)cc1)c1sc2ccccc2c1O	none
Nc1ccc(-c2nc3ccc(C(=O)O)cc3s2)cc1	proKLK7 act 79.3 | proKLK7 act conf 75.3 | EDANS interfere 76.2
COC(=O)c1nn(-c2ccc3c(c2)CCN3C(C)=O)cc1O	proKLK7 act 124 | proKLK7 act conf 29 | EDANS interfere 31
CCN(CC)Cc1c(O)ccc2c(=O)c(Oc3ccccc3OC)c(C)oc12	proKLK7 act 89.1 | proKLK7 act conf 65.0 | EDANS interfere 69.5
COc1cc2c(cc1OC)CN(Cc1ccc(F)cc1)CC2	proKLK7 act 38.5 | proKLK7 act conf 13.9 | EDANS interfere 17.9
O=C(Nc1ccccc1)c1cc(C2CCCCN2S(=O)(=O)c2ccccc2)on1 (centres undefined)	none
O=C(c1cccn2c(=O)c3cc(Cl)ccc3nc12)N1CCOCC1	proKLK7 act 52.2 | proKLK7 act conf 64.9 | EDANS interfere 73.3
COc1cc2c(cc1OC)CN(Cc1cc(=O)n3cc(C)ccc3n1)CC2	proKLK7 act 32.7 | proKLK7 act conf 28.9 | EDANS interfere 33.3
COc1ccc(N2CCN(C(=O)c3cc4c(s3)-c3ccccc3OC4)CC2)cc1	none
COCC(C)n1c(SCC(=O)N2CCOCC2)nc2ccccc2c1=O (centres undefined)	none
Cc1ccc(S(=O)(=O)NN2C(=O)c3ccccc3NC2c2ccccc2O)cc1 (centres undefined)	none
COc1ccccc1-c1cccc(-c2nc(C(=O)N3CCCCC3)cc3c2[C@H](CCO)N(S(=O)C(C)(C)C)C3)c1 (some centres undefined)	none (no result: FXN GAA850 act)
CCN1CCN(S(=O)(=O)c2ccc3c4c(cccc24)C(=O)N3CC)CC1	proKLK7 act 56 | proKLK7 act conf 44 | EDANS interfere 46
CCC(C)(C)n1nnnc1C(C(C)C)N(Cc1cccnc1)Cc1ccco1 (centres undefined)	none
CCC1(CC)Cc2ccccc2-c2nc(NCCO)[nH]c(=O)c21	proKLK7 act 24.7 | proKLK7 act conf inactive | EDANS interfere inactive
N#Cc1cnn2c(-c3ccc(Cl)cc3Cl)ccnc12	proKLK7 act 19.9 | proKLK7 act conf 21.1 | EDANS interfere 21.6
CCN1C(=O)/C(=C2\SC(=S)N(CCCOC)C2=O)c2ccccc21	proKLK7 act 20 | proKLK7 act conf inactive | EDANS interfere inactive
CCN1CCN(CCCNC(=O)c2ccc3c(c2)N(Cc2ccccc2)CCS3)CC1	proKLK7 act 35 | proKLK7 act conf inactive | EDANS interfere inactive

From PubChem BioAssay
